Reference: the supplement of paper PMC10037445
Over roughly 2,900 compounds, “NF-kB SEAP reporter activity, fold change vs agonist alone” has its median near 0.99; the highest 2% begin near 2.6. The entries come from a sample that favours the highest values as a whole.

Assays:
[1] = system: RAW-Dual; experiment: NF-kB SEAP reporter activity, fold change vs agonist alone; cytotoxicity flag (confluency mask): not cytotoxic; higher = enhanced NF-kB activity
Outline: (§1)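 After 50 nL of library stock was delivered by pin tool to RAW-Dual macrophages (50,000 cells/well, DMEM, 384-well plates), a PRR agonist was added 1 h later and the plates were kept at 37 °C, 5% CO2. Twenty hours later, IRF was read from supernatant by QuantiLuc luminescence and NF-κB by QuantiBlue absorbance at 620 nm. Reporter activity is stated as fold change over agonist-alone wells. Wells with IncuCyte confluency under 70% of agonist controls in both mask sets were counted as cytotoxic.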

[2] = system: RAW-Dual; experiment: NF-kB SEAP reporter activity, fold change vs agonist alone; higher = enhanced NF-kB activity; details: library stock concentration (final ~1000-fold dilution): 10 mM, cytotoxicity flag (confluency mask): not cytotoxic
Outline: as §1

[3] = agonist: ODN 1826 (TLR9) 0.5 ug/mL
[4] = agonist: Pam2CSK4 (TLR2/6) 0.1 ug/mL
[5] = agonist: Pam3CSK4 (TLR2/1) 0.1 ug/mL

Compound	NF-kB SEAP reporter activity ([1]; agonist: LPS (TLR4) 0.1 ug/mL)	NF-kB SEAP reporter activity [1, 3]	NF-kB SEAP reporter activity [1, 4]	NF-kB SEAP reporter activity [1, 5]	NF-kB SEAP reporter activity ([2]; agonist: Imiquimod (TLR7) […])	NF-kB SEAP reporter activity ([2]; agonist: MPLA (TLR4) […])
COc1cc(C(=O)N(CCCc2ccccc2)Cc2ccc(CC(=O)O)cc2)cc(OC)c1C (library stock concentration (final ~1000-fold dilution): 10 mM)	1.19	0.976	0.823	0.908		
COc1cc(C(=O)N(CCCc2ccccc2)Cc2ccc(CC(=O)O)cc2)cc(OC)c1C					1.1	1.11
COc1ccc(CCNCC(O)COc2cccc(C)c2)cc1OC.Cl (centres undefined) (library stock concentration (final ~1000-fold dilution): 10 mM)	1.02	0.846	0.999	1.08		
COc1ccccc1N1CCN(CC(O)COc2cccc3ccccc23)CC1.Cl.Cl (centres undefined) (library stock concentration (final ~1000-fold dilution): 10 mM)	0.815	0.929	0.819	0.805		
O=C(NO)c1ccc(CC(=O)N(CCO)c2ccccc2)cc1					1.15	1.79
CS(=O)(=O)c1ccc(Oc2cc(F)cc(C#N)c2)c2c1C(O)C(F)(F)C2 (centres undefined) (library stock concentration (final ~1000-fold dilution): 10 mM)	1.07	1.35	1.01	1.2		
COc1ccc(CCNCC(O)COc2cccc(C)c2)cc1OC.Cl (centres undefined)						1.06
CS(=O)(=O)c1ccc(Oc2cc(F)cc(C#N)c2)c2c1C(O)C(F)(F)C2 (centres undefined)					1.03	1.16
O=C(NO)c1ccc(CC(=O)N(CCO)c2ccccc2)cc1 (library stock concentration (final ~1000-fold dilution): 10 mM)	1.94	1.74	0.801	1.21		
COc1ccccc1N1CCN(CC(O)COc2cccc3ccccc23)CC1.Cl.Cl (centres undefined)					1.01	0.766
OCCn1cc(-c2ccc3c(c2)CC/C3=N\O)c(-c2ccncc2)n1 (library stock concentration (final ~1000-fold dilution): 10 mM)	2.47	1.5	1.34	2.22		
CCCCN(Cc1ccc(C(=O)NO)cc1)C(=O)Nc1ccccc1 (library stock concentration (final ~1000-fold dilution): 10 mM)	6.63	2.5	1.18	1.73		
CCCCN(Cc1ccc(C(=O)NO)cc1)C(=O)Nc1ccccc1					1.52	2.9
